These results are taken from PubChem BioAssay (NCATS).

“And” between values parts separate entries of the source, which are not always exact repeats. Equal entries are not always repeated. Results filed as inconclusive are left out. The source made the active and inactive calls. Unless noted, calls come from the whole dose curve. Bounds are passed on as bounds.

Assay [1] in a line: Cell Viability - SK-N-SH (AID 435).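 Note: potency is the fitted concentration of half-maximal effect; compound exposure lasted 40 h at 37 °C.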 The note with it: SK-N-SH neuroblastoma cell viability qHTS. In outline: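 CellTiter-Glo ATP luminescence, 20 min RT read; cells pre-plated 5 hr, compound 40 hr at 37 °C, 1500 cells/well, complete medium. Normalized DMSO = 0, 100 uM tamoxifen = 100% inhibition; Hill-fit AC50.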
For orientation: qHTS replaces the single test concentration by a dilution series.

The nature of assay [2]: Cell Viability - NIH 3T3 (AID 541; active = well fitted curve in the direction sought with a large enough effect; an effect the other way counts as inactive or inconclusive;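 note: cells exposed to compound for 40 hours; plate controls were DMSO alone for no effect and tamoxifen positive control for full effect; nearly all actives have a fitted effect of over 25% in size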). The note with it: NIH 3T3 cell viability, qHTS; activity change, negative = cytotoxicity: at 92.2 µM (top of the series). In outline: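 AC50 values reflect concentration-dependent loss of intracellular ATP in NIH 3T3 cells after 40 hr treatment in complete culture medium, quantified by luciferase-based luminescence.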
Assay [3] can be described thus: Cell Viability - H-4-II-E (AID 543; active = well fitted curve in the direction sought with a large enough effect; an effect the other way counts as inactive or inconclusive;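 note: cells exposed to compound for 40 hours; % is set by controls: 0 for no effect and ±100 for the full control effect; nearly all actives have a fitted effect of over 35% in size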). As to conditions: H-4-II-E rat hepatoma viability; series mostly up to 92.2 µM. A digest of the protocol:
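Here, cytotoxicity is measured in the rat hepatoma line H-4-II-E as loss of intracellular ATP after 40 hr compound treatment, detected by luciferase luminescence.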

Assay [4] in a line: MultiTox-Fluor Cytotoxicity Assay - LYMP1-001 - Live Cells (AID 947; active = well fitted curve in the direction sought with a large enough effect; an effect the other way counts as inactive or inconclusive;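 note: 0% = DMSO only and full inhibition = tetraoctylammonium bromide control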). The note with it: LYMP1-001 lymphoblastoid cells, live-cell protease fluorescence viability; series mostly up to 92.2 µM.
For assay [5], the target named is Glucocorticoid receptor (Homo sapiens) (UniProt P04150). The assay can be described thus: qHTS assay for small molecule agonists of glucocorticoid receptor signaling (AID 588532; active = well fitted curve in the direction sought with a large enough effect in the signal ratio, with a control signal flat; the % refers to the signal ratio;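 note: 100% = dexamethasone at 0.1 µM and 0% = DMSO only wells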). As to conditions: HeLa MMTV-bla, beta-lactamase ratio, agonist, 18 h; stronger effect = higher value; percent of dexamethasone control, DMSO zero. In outline:
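Cells were plated and rested 3-5 h at 37 C, compounds were added in titration and incubated 18 h, then CCF4 substrate was loaded for 2 h at RT before reading blue/green fluorescence. EC50 came from Hill-equation fitting.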

A short description of assay [6]: qHTS assay for small molecule antagonists of peroxisome proliferator-activated receptor delta signaling (AID 588535; active = well fitted inhibition curve with a large enough effect in the signal ratio, with a control signal flat, not every such curve was filed as active; the % refers to the signal ratio;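 for max response: cells co-treated with a PPAR-delta agonist as stimulator during compound exposure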). As to conditions: HEK293T PPARd-UAS-bla, beta-lactamase FRET ratio, 18 h; 460 nm channel. A digest of the protocol: (§1)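 Cells were seeded at 4000 per well in assay medium containing 2% charcoal/dextran FBS and held 5 hrs at 37 C. Compounds were then added for 18 hrs. CCF4 substrate was applied for 2 hrs at room temperature before fluorescence reading.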

Assay [7] deals with Peroxisome proliferator-activated receptor delta (Homo sapiens) (UniProt Q03181). The assay is described as above. As to conditions: HEK293T PPARd-UAS-bla, beta-lactamase FRET ratio, 18 h; series mostly up to 76.7 µM. A digest of the protocol: as §1
Assay [8] deals with Peroxisome proliferator-activated receptor gamma (Homo sapiens) (UniProt P37231). The experiment in a line: qHTS assay for small molecule antagonists of peroxisome proliferator-activated receptor gamma signaling (AID 588537; active = well fitted inhibition curve with a large enough effect in the signal ratio, with a control signal flat, not every such curve was filed as active; the % refers to the signal ratio;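 note: reporter cells co-stimulated with 50 nM rosiglitazone agonist during compound treatment; % of control where 0% means no effect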). The note with it: HEK293 PPARg-UAS-bla, beta-lactamase ratio, antagonist mode; series mostly up to 76.8 µM. In outline:
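Step one: plate 3000 HEK293 UAS-bla cells per well in medium with 1% stripped serum and hold 6-6.5 h at 37 C. Step two: add compound and 50 nM agonist for 16 h. Step three: CCF4 loading, fluorescence read.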

In assay [9] the target is Vitamin D3 receptor (Homo sapiens) (UniProt P11473). The assay can be described thus: qHTS assay for small molecule antagonists of vitamin D receptor signaling (AID 588541).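 Note: receptor activated by calcitriol during compound treatment; % is set by controls: 0 for no effect and ±100 for the full control effect.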 As to conditions: HEK293T VDR-UAS-bla, beta-lactamase ratio, antagonist mode; series mostly up to 76.7 µM. In outline:
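VDR-UAS-bla HEK293T cells in 2% charcoal-stripped FBS were stimulated with 1-alpha,25-dihydroxyvitamin D3 (3 nM final) plus compound for 16 h at 37 C. The beta-lactamase CCF4 readout was normalized to 50 nM agonist and DMSO, and Hill fits gave IC50.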

The target of assay [10] is Thyroid hormone receptor beta (Homo sapiens) (UniProt P10828). The assay can be described thus: qHTS assay for small molecule antagonists of thyroid hormone receptor beta signaling (AID 588547; active = well fitted inhibition curve with a large enough effect in the signal ratio, with a control signal flat, not every such curve was filed as active; the % refers to the signal ratio;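 note: cells stimulated with 0.4 nM T3 agonist during compound exposure; % is set by controls: 0 for no effect and ±100 for the full control effect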). As to conditions: TR-UAS-bla HEK293, beta-lactamase ratio, antagonist mode, 18 h. In outline:
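TR-UAS-bla GripTite HEK293 cells in 2% charcoal/dextran FBS medium; compounds 0.59 nM to 92 uM with T3 at 0.4nM final, 18 h at 37 C. Beta-lactamase read by CCF4 fluorescence (460/530 nm); Hill fits gave IC50 and efficacy.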

Assay [11] is described as follows: qHTS assay for small molecule agonists of the antioxidant response element (ARE) signaling pathway (AID 651741; active = well fitted activation curve with a large enough effect in the signal ratio; the % refers to the signal ratio; note: % of control where 0% means no effect). The note with it: HepG2 ARE-bla reporter, beta-lactamase FRET ratio, 16 h; series mostly up to 96 µM. In outline:
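HepG2 ARE-bla cells plated at 2,000 cells/well and incubated 5 h at 37 C/5% CO2 received 23 nL compound in DMSO. After 16 h at 37 C, LiveBLAzer B/G FRET substrate was applied for 2 h at room temperature and fluorescence read.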

Assay [12] is described as follows: qHTS assay for small molecule activators of the nuclear factor-kappa B (NF-kB) signaling pathway (AID 651749; active = well fitted activation curve with a large enough effect in the signal ratio; the % refers to the signal ratio; note: % of control where 0% means no effect). The note with it: NF-kB-bla ME-180 cells, beta-lactamase FRET ratio, 16 h; stronger effect = higher value. In outline: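 Incubation lasted 16 hr at 37C in 5% CO2 after 23 nL compound addition to ME-180 NF-kB-bla cells. Activation appears as beta-lactamase-mediated FRET loss.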

Assay [13] in a line: qHTS assay for small molecule disruptors of the mitochondrial membrane potential - 5 hr assay (AID 651755). Note: % is set by controls: 0 for no effect and ±100 for the full control effect; nearly all actives have a fitted effect of over 40% in size. The note with it: JC-1-type ratio dye; series mostly up to 92.2 µM. A digest of the protocol:
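HepG2 cells (2,000/well), attached overnight, exposed to compound 5 hr at 37C, then Mito-MPS dye 30 min. Fluorescence read for monomers (490/535 nm) and aggregates (540/590 nm).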

Assay [14] has as its target Nuclear receptor ROR-gamma (Homo sapiens) (UniProt P51449). The experiment in a line: qHTS assay for small molecule antagonists of the retinoid-related orphan receptor gamma (ROR-gamma) signaling pathway (AID 651802; active = well fitted curve in the direction sought with a large enough effect; an effect the other way counts as inactive or inconclusive;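 note: CHO cells with doxycycline-induced ROR-gamma expression; luciferase reporter luminescence driven by ROR response element; % is set by controls: 0 for no effect and ±100 for the full control effect; nearly all actives have a fitted effect of over 60% in size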). As to conditions: ROR-gamma antagonist cell reporter assay; series mostly up to 92.2 µM. A digest of the protocol:
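Antagonism is scored as a fall in luminescence from a RORE-luciferase reporter in CHO cells expressing ROR under a TET-inducible promoter, measured 16hr after doxycycline induction in the presence of compound.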

Assay [15] is described as follows: qHTS assay for small molecule agonists of the antioxidant response element (ARE) signaling pathway measured by Nrf2-dependant transcriptional activity (AID 720636; active = well fitted curve in the direction sought with a large enough effect in the repeat runs; an effect the other way counts as inactive or inconclusive; note: % of control where 0% means no effect). As to conditions: ARE-luc HepG2, Nrf2 luciferase reporter, 16 h; series mostly up to 92.4 µM. A digest of the protocol: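 Attachment 6 hr at 37 C, then compound versus DMSO vehicle for 16 hr in ARE-luc HepG2 cells (1% dialyzed FBS); luminescence recorded 30 min after ONE-Glo addition at room temperature.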

For assay [16], the target named is Peroxisome proliferator-activated receptor delta (Homo sapiens) (UniProt Q03181). The assay can be described thus: qHTS assay for small molecule agonists of peroxisome proliferator-activated receptor delta signaling (AID 588534).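 Note: 0% = DMSO basal wells and 100% = positive control agonist at 10 µM.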 As to conditions: HEK293T PPARdelta-UAS-bla, beta-lactamase ratio, 18 h; series mostly up to 76.7 µM. A digest of the protocol:
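Reporter cells were plated and held 5 hrs at 37 C before compounds were added. After 18 hrs at 37 C, CCF4 dye was loaded for 2 hrs at RT and fluorescence measured.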

Assay [17] can be described thus: qHTS assay for small molecule disruptors of the mitochondrial membrane potential - 1 hr assay (AID 651754). Note: % is set by controls: 0 for no effect and ±100 for the full control effect; nearly all actives have a fitted effect of over 35% in size. As to conditions: series mostly up to 92.2 µM. In outline:
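Steps: seed HepG2 cells and let attach overnight; pin-transfer compound or vehicle; incubate 1 hr at 37C; add Mito-MPS dye for 30 min; read two-channel fluorescence for monomer and aggregate forms.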

The target of assay [18] is Estrogen receptor (Homo sapiens) (UniProt P03372). The experiment in a line: qHTS assay for small molecule antagonists of estrogen receptor alpha signaling (AID 588513; active = well fitted curve in the direction sought with a large enough effect in the signal ratio, with a control signal flat, not every such curve was filed as active; the % refers to the signal ratio; note: % is set by controls: 0 for no effect and ±100 for the full control effect). The note with it: ER-alpha-UAS-bla HEK293, beta-lactamase ratio, antagonist mode; series mostly up to 76.9 µM. A digest of the protocol:
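Beta-lactamase reporter, antagonist mode, HEK 293 GripTite cells; 0.5nM E2 stimulus, 18 h, 37 C; CCF4 dye 2 h RT; fluorescence. IC50 and efficacy from Hill fits, normalized to E2 and DMSO.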

Assay [19] has the same target. The experiment in a line: qHTS assay for small molecule agonists of estrogen receptor alpha signaling (AID 588514).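 Note: 0% = vehicle only and 100% = reference agonist; nearly all actives have a fitted effect of over 70% in size.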 The note with it: ER-alpha-UAS-bla HEK293, beta-lactamase ratio, 18 h; series mostly up to 76.8 µM. In outline:
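Reporter-gene assay. […] controls beta-lactamase in HEK 293 GripTite cells; after 18 hrs with compound, CCF4 substrate is added for 2 hrs and fluorescence is read.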

Assay [20] addresses Glucocorticoid receptor (Homo sapiens) (UniProt P04150). The experiment in a line: qHTS assay for small molecule antagonists of glucocorticoid receptor signaling (AID 588533; active = well fitted inhibition curve with a large enough effect in the signal ratio, with a control signal flat, not every such curve was filed as active; the % refers to the signal ratio; note: % is set by controls: 0 for no effect and ±100 for the full control effect). As to conditions: HeLa MMTV-bla, GRE beta-lactamase ratio, antagonist mode, 18 h; series mostly up to 76.8 µM. A digest of the protocol:
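Antagonist-mode qHTS: compound titrations added to GRE-bla HeLa cells, then dexamethasone 2 nM final; 18 h, 37 C. CCF4 FRET fluorescence normalized to dexamethasone and DMSO; IC50 from Hill fit.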

Chain of Peroxisome proliferator-activated receptor gamma (Homo sapiens) (P37231 whole entry, looked up): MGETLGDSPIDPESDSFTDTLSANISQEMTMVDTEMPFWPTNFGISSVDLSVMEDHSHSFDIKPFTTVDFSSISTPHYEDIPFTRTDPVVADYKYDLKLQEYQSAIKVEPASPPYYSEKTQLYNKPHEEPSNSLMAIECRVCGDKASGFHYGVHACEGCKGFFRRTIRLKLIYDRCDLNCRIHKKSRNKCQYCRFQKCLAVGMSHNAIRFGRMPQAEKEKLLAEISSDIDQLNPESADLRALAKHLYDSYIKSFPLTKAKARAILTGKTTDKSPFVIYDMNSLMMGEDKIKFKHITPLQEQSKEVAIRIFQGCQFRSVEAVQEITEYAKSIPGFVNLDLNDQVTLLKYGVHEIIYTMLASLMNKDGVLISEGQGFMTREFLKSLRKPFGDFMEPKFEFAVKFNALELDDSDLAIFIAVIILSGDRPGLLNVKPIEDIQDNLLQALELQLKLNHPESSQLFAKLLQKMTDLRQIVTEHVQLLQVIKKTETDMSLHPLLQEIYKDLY
Chain of Peroxisome proliferator-activated receptor delta (Homo sapiens) (Q03181 whole entry, looked up): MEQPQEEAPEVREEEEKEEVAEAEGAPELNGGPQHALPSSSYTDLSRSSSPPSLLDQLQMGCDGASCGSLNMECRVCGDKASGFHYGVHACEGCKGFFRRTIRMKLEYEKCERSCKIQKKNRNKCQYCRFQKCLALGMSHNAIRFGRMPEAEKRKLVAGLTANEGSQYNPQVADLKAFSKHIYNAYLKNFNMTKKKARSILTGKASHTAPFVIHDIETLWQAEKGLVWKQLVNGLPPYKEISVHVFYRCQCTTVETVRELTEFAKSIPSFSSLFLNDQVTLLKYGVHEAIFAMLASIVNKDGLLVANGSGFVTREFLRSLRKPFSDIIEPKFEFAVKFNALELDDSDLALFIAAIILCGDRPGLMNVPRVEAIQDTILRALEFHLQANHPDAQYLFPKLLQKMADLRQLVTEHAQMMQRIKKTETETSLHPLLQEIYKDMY
Chain of Estrogen receptor (Homo sapiens) (P03372 whole entry, looked up): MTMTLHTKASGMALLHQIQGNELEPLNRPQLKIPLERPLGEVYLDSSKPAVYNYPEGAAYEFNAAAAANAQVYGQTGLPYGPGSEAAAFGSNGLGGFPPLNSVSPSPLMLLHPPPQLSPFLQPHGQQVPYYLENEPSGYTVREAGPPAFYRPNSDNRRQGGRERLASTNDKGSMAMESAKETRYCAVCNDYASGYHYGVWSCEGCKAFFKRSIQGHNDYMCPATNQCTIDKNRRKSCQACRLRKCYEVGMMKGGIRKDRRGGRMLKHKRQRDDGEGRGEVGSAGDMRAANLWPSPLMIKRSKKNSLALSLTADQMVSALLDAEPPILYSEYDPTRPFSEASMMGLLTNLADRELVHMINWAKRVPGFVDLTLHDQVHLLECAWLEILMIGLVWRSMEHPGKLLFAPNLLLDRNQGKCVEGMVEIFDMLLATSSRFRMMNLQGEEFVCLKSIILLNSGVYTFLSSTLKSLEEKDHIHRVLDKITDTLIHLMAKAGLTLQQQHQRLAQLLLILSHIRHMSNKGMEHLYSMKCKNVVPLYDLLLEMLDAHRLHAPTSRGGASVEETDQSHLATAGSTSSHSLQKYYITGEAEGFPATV
Chain of Thyroid hormone receptor beta (Homo sapiens) (P10828 whole entry, looked up): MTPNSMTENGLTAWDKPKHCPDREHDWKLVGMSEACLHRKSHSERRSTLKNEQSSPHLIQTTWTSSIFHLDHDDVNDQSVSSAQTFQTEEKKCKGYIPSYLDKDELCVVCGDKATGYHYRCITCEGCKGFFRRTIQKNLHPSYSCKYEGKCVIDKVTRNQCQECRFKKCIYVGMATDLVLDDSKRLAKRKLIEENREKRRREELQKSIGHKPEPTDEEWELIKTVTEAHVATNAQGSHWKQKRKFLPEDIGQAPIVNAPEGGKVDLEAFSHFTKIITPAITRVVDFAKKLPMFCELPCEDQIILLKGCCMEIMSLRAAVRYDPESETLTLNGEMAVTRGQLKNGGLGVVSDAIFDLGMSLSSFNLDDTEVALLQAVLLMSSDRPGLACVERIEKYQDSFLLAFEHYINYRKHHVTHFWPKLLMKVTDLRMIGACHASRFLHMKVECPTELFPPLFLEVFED
Chain of Nuclear receptor ROR-gamma (Homo sapiens) (P51449 whole entry, looked up): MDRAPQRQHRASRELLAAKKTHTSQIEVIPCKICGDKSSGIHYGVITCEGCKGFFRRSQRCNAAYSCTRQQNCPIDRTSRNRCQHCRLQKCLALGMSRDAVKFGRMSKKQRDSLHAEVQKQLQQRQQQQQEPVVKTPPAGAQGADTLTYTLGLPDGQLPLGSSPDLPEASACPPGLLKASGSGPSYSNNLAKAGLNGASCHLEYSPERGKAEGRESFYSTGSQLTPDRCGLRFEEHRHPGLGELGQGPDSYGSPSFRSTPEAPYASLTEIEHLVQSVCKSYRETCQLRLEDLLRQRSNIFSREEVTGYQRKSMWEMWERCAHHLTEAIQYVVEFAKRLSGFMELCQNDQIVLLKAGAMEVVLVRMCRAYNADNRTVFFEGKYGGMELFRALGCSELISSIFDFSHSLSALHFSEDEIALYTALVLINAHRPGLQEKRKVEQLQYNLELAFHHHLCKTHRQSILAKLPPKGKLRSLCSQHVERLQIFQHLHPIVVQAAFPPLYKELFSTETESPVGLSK
Chain of Glucocorticoid receptor (Homo sapiens) (P04150 whole entry, looked up): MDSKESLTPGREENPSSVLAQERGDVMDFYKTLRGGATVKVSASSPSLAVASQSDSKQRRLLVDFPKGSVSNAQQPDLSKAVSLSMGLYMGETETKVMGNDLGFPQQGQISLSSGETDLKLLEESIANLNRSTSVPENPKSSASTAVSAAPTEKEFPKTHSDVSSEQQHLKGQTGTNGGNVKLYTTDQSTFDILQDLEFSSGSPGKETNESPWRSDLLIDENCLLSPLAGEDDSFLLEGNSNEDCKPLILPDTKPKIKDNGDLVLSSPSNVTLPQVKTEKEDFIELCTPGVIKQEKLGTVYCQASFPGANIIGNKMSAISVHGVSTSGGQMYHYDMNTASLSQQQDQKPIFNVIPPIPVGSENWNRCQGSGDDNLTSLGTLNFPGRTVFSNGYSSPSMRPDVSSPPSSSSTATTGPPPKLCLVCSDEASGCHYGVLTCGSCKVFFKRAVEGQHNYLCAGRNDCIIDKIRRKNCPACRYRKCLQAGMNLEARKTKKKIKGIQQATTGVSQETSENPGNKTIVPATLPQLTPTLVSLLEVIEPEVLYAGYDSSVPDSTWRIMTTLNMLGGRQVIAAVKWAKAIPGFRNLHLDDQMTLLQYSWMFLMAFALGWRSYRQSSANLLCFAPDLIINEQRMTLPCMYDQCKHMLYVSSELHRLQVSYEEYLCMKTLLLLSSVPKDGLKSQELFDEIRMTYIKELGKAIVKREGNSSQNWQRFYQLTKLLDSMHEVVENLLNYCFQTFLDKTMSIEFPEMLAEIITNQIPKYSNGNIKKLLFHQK
Chain of Vitamin D3 receptor (Homo sapiens) (P11473 whole entry, looked up): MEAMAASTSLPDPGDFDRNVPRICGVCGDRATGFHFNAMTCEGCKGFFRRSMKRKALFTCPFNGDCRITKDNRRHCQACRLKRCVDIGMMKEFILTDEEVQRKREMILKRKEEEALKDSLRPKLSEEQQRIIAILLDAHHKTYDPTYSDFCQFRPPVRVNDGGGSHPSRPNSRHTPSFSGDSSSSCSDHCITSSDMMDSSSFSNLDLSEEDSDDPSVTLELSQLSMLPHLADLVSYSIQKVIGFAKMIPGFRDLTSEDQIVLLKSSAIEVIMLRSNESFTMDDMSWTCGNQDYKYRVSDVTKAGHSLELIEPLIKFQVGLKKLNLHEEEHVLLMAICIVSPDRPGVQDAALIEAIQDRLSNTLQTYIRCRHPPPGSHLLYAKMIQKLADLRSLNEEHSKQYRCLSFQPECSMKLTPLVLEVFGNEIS

As for `OCCCCO`, in assay [1], the Potency was > 92 µM (inactive). The Potency result in assay [2], in [3], in assay [8], in [11], in assay [13] and in assay [14] was “inactive” each time. For the same compound, the Potency result in assay [15] was “inactive”. For the same compound, the compound was classed as inactive in assay [4], in assay [7] and in assay [9]. The activation in [5] was -5.33% (inactive); in assay [12] it was -0.721% (inactive). In addition, the max response in assay [6] is -23.5%. Besides, the activity change % (negative = inhibition) in [10] was 10.4% (inactive).
For the compound `Clc1ccc(Cl)c(Cl)c1`, the Potency in assay [1] was > 92 µM (inactive). The Potency result in [2], in assay [8], in assay [11] and in assay [14] was “inactive” in each case. The outcome in assay [4], in assay [16], in [7] and in [9] was inactive. Also, the max response in assay [6] was -17.8% and 7%. The activity change % (negative = inhibition) in assay [10] is -0.795% (inactive) and 9.45% (inactive).
As to `ClCC(Cl)CCl`, the Potency in [1] is > 92 µM (inactive). Besides, the Potency result in assay [2], in assay [11], in assay [17], in [13], in assay [14] and in [15] was “inactive” throughout. In addition, the outcome in [4], in assay [16] and in [7] was inactive. For the same compound, the activation in assay [5] was -1.49% (inactive) and -1.66% (inactive). In addition, in assay [6], the max response was 17.7%. Further, the activity change % (negative = inhibition) in [10] is 0.0158% (inactive) and 2.43% (inactive).
As to `ClC(Cl)Br`, the Potency in [1] was > 92 µM (inactive). In addition, the Potency entry in assay [2], in assay [3], in [18], in [19], in assay [8] and in [17] was “inactive” throughout. Further, the Potency entry in [13] and in assay [15] was “inactive” throughout. Besides, the result in [4], in [20], in assay [7] and in assay [9] was inactive. In addition, the activation in assay [5] is -5.41% (inactive); in assay [12], -1.16% (inactive). For the same compound, the max response in [6] is -6.86%. In [10], the activity change % (negative = inhibition) was 9.06% (inactive).
On to `CC(Cl)(Cl)Cl`, for which, in assay [1], the Potency is > 92 µM (inactive). The Potency result in assay [3], in [8], in [11], in assay [17], in [13] and in assay [14] was “inactive” each time. For the same compound, the Potency entry in [15] was “inactive”. The compound was called inactive in [4], in [16], in [7] and in assay [9]. In assay [6], the max response is -34.9% and 9.34%. In assay [10], the activity change % (negative = inhibition) is 0.316% (inactive) and -7.15% (inactive). Moreover, in assay [12], the activation is -0.312% (inactive) and 0.328% (inactive).
Regarding `COc1ccccc1N`, the Potency in assay [1] is > 92 µM (inactive). Moreover, the Potency result in [2], in [8], in assay [17], in [13], in [14] and in assay [15] was “inactive” in each case. Besides, the compound was classed as inactive in [4].
As for `CCCCCCCCCCCCCl`, the Potency in assay [1] is > 92 µM (inactive). Moreover, the Potency result in [2], in assay [3], in assay [18], in assay [19], in assay [8] and in assay [17] was “inactive” in each case. Also, the Potency result in [13] and in assay [15] was “inactive” in each case. Moreover, the compound was called inactive in [4], in assay [20], in assay [16] and in assay [7]. The activation in assay [5] was 2.7% (inactive). For the same compound, the max response in assay [6] amounted to 10.4%.
Consider `CCCCCOC(=O)c1ccccc1C(=O)OCCCCC`, for which the Potency in assay [1] was > 92 µM (inactive). Besides, the Potency result in assay [2], in [18], in assay [19], in assay [8], in assay [11] and in assay [17] was “inactive” each time. Besides, the Potency entry in [13], in assay [14] and in [15] was “inactive” throughout. For the same compound, the outcome in assay [4] and in assay [9] was inactive. The activation was 5.29% (inactive) and -3.67% (inactive) in [5]; 1.01% (inactive) and -1.21% (inactive) in [12].
